# Results from PubChem BioAssay (Tox21).
# Inconclusive results are not listed. A call without a number means that no potency is given here. The source made the active and inactive calls. Calls follow the shape of the full dose curve.
# Assay: p53 small molecule agonists, cell-based qHTS assay with human liver microsomes: qHTS cell viability counter screen (AID 1963579); also: nearly all actives have a fitted effect of over 45% in size
# Details: p53RE-bla HCT-116 viability, ATP luminescence, 16 h, HLM; series mostly up to 66 µM
# Text: National Center for Advancing Translational Sciences [NCATS]
# Division of Preclinical Innovation [DPI]
# U.S. Environmental Protection Agency [EPA]
# National Institutes of Environmental Health Sciences [NIEHS]
# National Toxicology Program [NTP]
# U.S. Food and Drug Administration [FDA]
# p53, a tumor suppressor protein, is activated following cellular insult, including DNA damage and other cellular stresses. The activation of p53 regulates cell fate by inducing DNA repair, cell cycle arrest, apoptosis, or cellular senescence. The activation of p53, therefore, is a good indicator of DNA damage and other cellular stresses. […] The activation of the reporter gene under culture conditions can be detected by fluorescence intensity. This cell line was used to screen the Tox21 10K compound library in the condition of presence of human liver microsomes and to identify agonists that activate the p53 signaling pathway after in vitro metabolic activation (Ooka et al., Archive of Toxicology 96:1975-1987, 2022).
# Tox21 Assay Protocol Summary:
# The p53RE-bla cells were dispensed at 4,000cells/3ul/well in 1536-well black-clear bottom plates. After the assay plates were incubated at 37 C, 5% CO2 incubator for 5 hours, 23 nL of compounds dissolved in DMSO, positive controls or DMSO only was transferred to the assay plate. Following compound addition, 3 uL of human liver microsomes (XenoTech, Kansas City, KS) at final concentration of 0.5 mg/mL and 1uL of B-Nicotinamide adenine dinucleotide 2'-phosphate (NADPH) at final concentration of 0.5 mg/mL were transferred to the assay plate. The plates were incubated at 37 C for 16 hours. 1 uL of LiveBLAzer detection mixture was added to each well and the plates were incubated at room temperature in the dark for 2 h. Fluorescence intensity at 460 and 530 nm emission and 405 nm excitation were measured by an Envision plate reader. For cell viability readout that measures cytotoxicity, 4 ul/well of CellTiter-Glo reagent was added into the assay plates using a Flying Reagent Dispenser. After 30 min incubation at room temperature, the luminescence intensity in the plates was measured using a ViewLux plate reader.
# Potency is read from the fitted curve at half-maximal effect.
SMILES,"activity change, negative = cytotoxicity",Potency
C=CCCCCCCCCCCCCCC,3.4% [at 13.5 µM] (inactive),
OCCOCC#CCOCCO,,inactive
COC(C)(C)CC(C)=O,,inactive
COCCc1ccc(OCC2CO2)cc1 (stereo not given),,inactive
CCOC(=O)COc1ccc2c(C)c(CCN(CC)CC)c(=O)oc2c1Cl,,inactive
O=C(OCC(COC(=O)c1cccnc1)(COC(=O)c1cccnc1)COC(=O)c1cccnc1)c1cccnc1,,inactive
Cc1cccc(NC(=S)N(C)C)c1,,inactive
NNc1nc(-c2ccccc2)cs1,,inactive
CCC(Cl)CC(Cl)C(Cl)C(Cl)C(Cl)C(C)Cl (stereo not given),-1.84% [at 13.5 µM] (inactive),
O=C(OC[C@H]1O[C@@H](OC(=O)c2cc(O)c(O)c(OC(=O)c3cc(O)c(O)c(O)c3)c2)[C@H](OC(=O)c2cc(O)c(O)c(OC(=O)c3cc(O)c(O)c(O)c3)c2)[C@@H](OC(=O)c2cc(O)c(O)c(OC(=O)c3cc(O)c(O)c(O)c3)c2)[C@@H]1OC(=O)c1cc(O)c(O)c(OC(=O)c2cc(O)c(O)c(O)c2)c1)c1cc(O)c(O)c(OC(=O)c2cc(O)c(O)c(O)c2)c1,8.38% [at 13.5 µM] (inactive),
C=C(C)CS(=O)(=O)O,,inactive
CCCCCCCCC(CO)CCCCCC (stereo not given),,inactive
CC(=O)CC(=O)Nc1ccc(S(=O)(=O)O)cc1,,inactive
CCCCCCCCCCCCCCOS(=O)(=O)O,,inactive
O=c1[nH][nH]c2ccccc12,,inactive
CCOC(=O)CC(C)C,,inactive
CCC(C)n1ncn(-c2ccc(N3CCN(c4ccc(OC[C@H]5CO[C@](Cn6cncn6)(c6ccc(Cl)cc6Cl)O5)cc4)CC3)cc2)c1=O (stereo not given in full),,inactive
C=C[Si](OCC)(OCC)OCC,,inactive
O=C1OC2(c3ccccc31)c1ccc(O)c(Br)c1Oc1c2ccc(O)c1Br,,inactive
CCCCCCCOC(=O)c1ccc(O)cc1,,36.4 µM (active)

SMILES,"activity change, negative = cytotoxicity",Potency
CCN(Cc1ccncc1)C(=O)C(CO)c1ccccc1 (stereo not given),,inactive
C=CC(=O)Nc1cc2c(Nc3ccc(F)c(Cl)c3)ncnc2cc1OCCCN1CCOCC1,,inactive
Cc1onc(-c2c(Cl)cccc2Cl)c1C(=O)N[C@@H]1C(=O)N2[C@@H]1SC(C)(C)[C@@H]2C(=O)O,,inactive
Nc1cccc(O)c1,,inactive
CN1CCC(Nc2ncc3ncnc(Nc4ccc(F)c(Cl)c4)c3n2)CC1,,inactive
CC[N+](C)(CC)CC,,inactive
CC(C)(C)C1=CC(=O)C=C(C(C)(C)C)C1=O,,inactive
CC1(C)CC(=O)CC(C)(C)N1,,inactive
O=C1CCCN1C1CCCCC1,,inactive
CCc1cc(Cc2cc(CC)c(N)c(CC)c2)cc(CC)c1N,,40.8 µM (active)
Nc1cc(N)cc(C(=O)O)c1,,inactive
CCCCCCCCCCCCN1CCCCCC1=O,,inactive
O=C(/C=C/c1ccccc1)NCCO,,inactive
CCO[C@H](Cc1ccc(OCCc2ccc(OS(C)(=O)=O)cc2)cc1)C(=O)O,,inactive
CN(C)C(=O)Nc1ccccc1,,inactive
CCc1cc(C(C)(C)C)c(O)c(C(C)(C)C)c1,,inactive
C[C@H](CCC(=O)O)[C@H]1CC[C@H]2[C@@H]3CC[C@@H]4C[C@H](O)CC[C@]4(C)[C@H]3C[C@H](O)[C@]12C,,inactive
CC(=O)Nc1ccc(OC(=O)c2ccccc2OC(C)=O)cc1,,inactive
Cc1ccc(O)c([C@H](CCN(C(C)C)C(C)C)c2ccccc2)c1,,inactive
COc1cc(N)ccc1C,,inactive
